Measurements as given in PubChem BioAssay.
Unmarked numbers belong to inactive results. The source made the active and inactive calls. Cut-off read from the data, not from the text of the source, unless noted: active = inhibition above about 30%; inactive = the rest.

How the values were obtained:
[1] = target: Nuclear receptor coactivator 3 (Homo sapiens) (UniProt Q9Y6Q9); test: NCOA3 GAL4-fusion reporter inhibition – cell-based, luminescence, quadruplicate, confirmation (AID 588792;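 active = mean inhibition over 43.08%, the solvent-only control mean plus 3 SD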;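 note: 0% = DMSO treated cells and 100% = gossypol at 36 µM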); details: HEK293 GAL4-SRC3 luciferase reporter, at 3.6 µM, hits give high values
[2] = system: transactivating tegument protein VP16 (Human herpesvirus 1), Gal4-VP16 luciferase reporter; test: repression of VP16-driven luciferase reporter – cell-based, luminescence, high throughput, counter-screen for SRC3 inhibitor project (AID 588794); details: mammalian cells, at 3.6 µM, hits give high values
[3] = target: Nuclear receptor coactivator 1 (Homo sapiens) (UniProt Q15788); test: NCOA1 GAL4-fusion reporter inhibition – cell-based, luminescence, quadruplicate, confirmation (AID 588820;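 active = mean inhibition above 46.68%, the untreated control wells mean plus 3 SD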;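 note: 0% = DMSO wells and 100% = gossypol 36 µM treated wells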); details: HEK293 GAL4-SRC1 luciferase reporter, at 3.6 µM, hits give high values
[4] = repression of VP16-driven luciferase reporter – cell-based, luminescence, high throughput, counter-screen for SRC1 inhibitor project (AID 588824; in the data active = inhibition above about 25%); details: cell-based VP16 transactivation luciferase luminescence; at 3.6 µM; hits give high values
[5] = StAR promoter reporter inhibitors, counter-screen for LRH-1 inverse agonist project, cell-based, luminescence, high throughput (AID 651611; in the data active = inhibition above about 28%); details: StAR promoter luciferase reporter counterscreen, at 3.6 µM, hits give high values
[6] = target: Nuclear receptor subfamily 5 group A member 2 (Homo sapiens) (UniProt O00482); test: NR5A2 activity suppression in reporter cells – cell-based, luminescence, confirmation (AID 651613; in the data active = inhibition above about 42%;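 note: HEK293T cells co-transfected with LRH-1 and StAR promoter luciferase reporter; 0% = vehicle wells and 100% = parental cells lacking receptor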); details: cell-based LRH-1 luciferase reporter, inverse agonism; at 3.6 µM; hits give high values
[7] = target: Steroidogenic factor 1 (Homo sapiens) (UniProt Q13285); test: inverse agonism at SF1 nuclear receptor – cell-based, luminescence, high throughput, counter-screen for LRH-1 inverse agonist project (AID 651614; in the data active = inhibition above about 44%;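 note: cells cotransfected with StAR promoter reporter and SF1 expression vector; 0% = vehicle on cells with receptor and 100% = vehicle on cells lacking receptor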); details: cell-based SF1 luciferase reporter, at 3.6 µM, hits give high values
[8] = compounds suppressing VP16-driven luciferase signal – cell-based, luminescence, high throughput, counter-screen for LRH-1 inverse agonist project (AID 651615; in the data active = inhibition above about 33%); details: Gal4-VP16 luciferase reporter cells, at 3.6 µM, hits give high values

Chain of Nuclear receptor coactivator 3 (Homo sapiens) (Q9Y6Q9 whole entry, looked up, the tested form may be a part): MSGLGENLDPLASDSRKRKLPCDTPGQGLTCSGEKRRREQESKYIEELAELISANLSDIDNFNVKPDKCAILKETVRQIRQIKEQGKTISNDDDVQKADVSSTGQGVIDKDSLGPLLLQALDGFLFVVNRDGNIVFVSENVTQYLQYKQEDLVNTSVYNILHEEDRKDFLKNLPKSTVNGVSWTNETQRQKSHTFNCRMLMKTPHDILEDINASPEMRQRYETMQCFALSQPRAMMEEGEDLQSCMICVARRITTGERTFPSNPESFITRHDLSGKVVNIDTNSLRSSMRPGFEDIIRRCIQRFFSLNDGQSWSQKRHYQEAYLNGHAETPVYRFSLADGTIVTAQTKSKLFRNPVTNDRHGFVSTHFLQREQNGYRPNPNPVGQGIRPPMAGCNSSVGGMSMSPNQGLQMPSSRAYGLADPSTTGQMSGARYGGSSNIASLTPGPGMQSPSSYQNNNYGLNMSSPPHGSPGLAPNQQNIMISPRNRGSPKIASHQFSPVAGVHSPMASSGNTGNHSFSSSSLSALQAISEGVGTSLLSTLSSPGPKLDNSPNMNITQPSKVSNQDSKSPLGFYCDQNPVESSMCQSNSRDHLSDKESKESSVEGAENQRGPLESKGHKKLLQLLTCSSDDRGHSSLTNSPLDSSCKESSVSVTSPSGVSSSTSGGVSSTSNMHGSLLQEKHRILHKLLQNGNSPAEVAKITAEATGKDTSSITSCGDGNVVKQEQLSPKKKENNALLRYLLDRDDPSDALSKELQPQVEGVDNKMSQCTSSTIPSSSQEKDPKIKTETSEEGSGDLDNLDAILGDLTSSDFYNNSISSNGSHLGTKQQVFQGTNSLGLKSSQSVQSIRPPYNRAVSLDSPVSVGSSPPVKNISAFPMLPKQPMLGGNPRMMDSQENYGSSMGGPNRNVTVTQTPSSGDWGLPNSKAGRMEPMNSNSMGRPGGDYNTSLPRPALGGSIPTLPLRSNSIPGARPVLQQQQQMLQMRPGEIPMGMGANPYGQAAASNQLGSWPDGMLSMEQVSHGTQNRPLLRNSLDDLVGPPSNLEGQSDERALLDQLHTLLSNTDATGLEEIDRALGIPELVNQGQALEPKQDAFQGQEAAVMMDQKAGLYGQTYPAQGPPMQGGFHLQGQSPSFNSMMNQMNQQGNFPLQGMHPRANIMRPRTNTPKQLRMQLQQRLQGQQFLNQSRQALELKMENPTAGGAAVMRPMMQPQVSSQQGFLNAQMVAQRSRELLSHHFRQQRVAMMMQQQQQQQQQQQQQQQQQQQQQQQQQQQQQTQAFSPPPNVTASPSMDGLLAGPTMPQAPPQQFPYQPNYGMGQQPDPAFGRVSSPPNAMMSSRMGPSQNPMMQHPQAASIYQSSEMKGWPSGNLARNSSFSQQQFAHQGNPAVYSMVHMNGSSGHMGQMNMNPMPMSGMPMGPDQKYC
Chain of Nuclear receptor subfamily 5 group A member 2 (Homo sapiens) (O00482 whole entry, looked up): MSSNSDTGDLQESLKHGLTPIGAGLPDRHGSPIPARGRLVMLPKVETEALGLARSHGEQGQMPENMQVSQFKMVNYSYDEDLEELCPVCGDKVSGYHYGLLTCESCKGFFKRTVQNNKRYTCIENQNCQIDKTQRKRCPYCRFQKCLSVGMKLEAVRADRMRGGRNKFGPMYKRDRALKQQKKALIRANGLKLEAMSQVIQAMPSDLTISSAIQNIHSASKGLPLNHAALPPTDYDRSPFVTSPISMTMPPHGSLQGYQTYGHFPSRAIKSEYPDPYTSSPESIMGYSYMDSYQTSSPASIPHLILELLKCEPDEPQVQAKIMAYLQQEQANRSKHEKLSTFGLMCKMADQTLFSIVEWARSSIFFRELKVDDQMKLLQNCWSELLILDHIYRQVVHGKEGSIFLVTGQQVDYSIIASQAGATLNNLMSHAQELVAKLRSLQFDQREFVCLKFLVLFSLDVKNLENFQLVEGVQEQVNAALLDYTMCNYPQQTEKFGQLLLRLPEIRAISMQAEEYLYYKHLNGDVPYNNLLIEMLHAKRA
Chain of Nuclear receptor coactivator 1 (Homo sapiens) (Q15788 whole entry, looked up, the tested form may be a part): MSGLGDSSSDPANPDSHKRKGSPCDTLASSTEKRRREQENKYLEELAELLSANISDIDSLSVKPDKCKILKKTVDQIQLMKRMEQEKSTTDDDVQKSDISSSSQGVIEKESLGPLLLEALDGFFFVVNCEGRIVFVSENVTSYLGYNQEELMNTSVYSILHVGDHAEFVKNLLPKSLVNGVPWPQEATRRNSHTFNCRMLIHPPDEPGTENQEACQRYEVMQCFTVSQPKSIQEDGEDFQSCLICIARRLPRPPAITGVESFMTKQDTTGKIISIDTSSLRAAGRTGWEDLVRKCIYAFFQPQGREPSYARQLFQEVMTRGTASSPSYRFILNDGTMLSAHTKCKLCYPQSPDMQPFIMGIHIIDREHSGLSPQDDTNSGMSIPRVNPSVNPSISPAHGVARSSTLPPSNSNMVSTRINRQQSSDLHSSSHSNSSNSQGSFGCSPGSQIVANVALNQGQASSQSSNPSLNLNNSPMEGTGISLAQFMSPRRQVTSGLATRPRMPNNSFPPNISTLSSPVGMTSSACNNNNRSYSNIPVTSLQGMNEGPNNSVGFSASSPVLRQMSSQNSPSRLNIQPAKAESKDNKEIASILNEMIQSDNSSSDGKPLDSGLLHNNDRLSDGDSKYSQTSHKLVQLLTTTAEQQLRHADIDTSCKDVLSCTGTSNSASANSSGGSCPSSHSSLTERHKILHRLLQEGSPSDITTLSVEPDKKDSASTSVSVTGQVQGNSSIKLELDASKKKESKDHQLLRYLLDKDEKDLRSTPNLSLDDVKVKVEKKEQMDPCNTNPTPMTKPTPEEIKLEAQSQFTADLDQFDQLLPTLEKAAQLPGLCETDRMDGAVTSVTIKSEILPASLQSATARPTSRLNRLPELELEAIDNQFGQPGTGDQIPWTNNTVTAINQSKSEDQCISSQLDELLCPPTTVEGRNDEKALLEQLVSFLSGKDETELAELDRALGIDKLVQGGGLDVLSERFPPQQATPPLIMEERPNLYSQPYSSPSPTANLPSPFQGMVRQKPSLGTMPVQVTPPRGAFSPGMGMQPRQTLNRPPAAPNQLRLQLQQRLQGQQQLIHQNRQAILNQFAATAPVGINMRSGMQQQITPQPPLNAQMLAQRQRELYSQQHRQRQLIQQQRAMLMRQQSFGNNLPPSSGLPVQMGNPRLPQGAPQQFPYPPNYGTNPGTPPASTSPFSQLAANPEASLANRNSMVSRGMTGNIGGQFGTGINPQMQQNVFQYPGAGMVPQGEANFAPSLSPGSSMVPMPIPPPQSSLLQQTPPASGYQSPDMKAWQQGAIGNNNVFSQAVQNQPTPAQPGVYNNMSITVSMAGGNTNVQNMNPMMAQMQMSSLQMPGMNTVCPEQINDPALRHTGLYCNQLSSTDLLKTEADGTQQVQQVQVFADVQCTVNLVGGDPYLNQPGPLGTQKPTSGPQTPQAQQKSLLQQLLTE
Chain of Steroidogenic factor 1 (Homo sapiens) (Q13285 whole entry, looked up, the tested form may be a part): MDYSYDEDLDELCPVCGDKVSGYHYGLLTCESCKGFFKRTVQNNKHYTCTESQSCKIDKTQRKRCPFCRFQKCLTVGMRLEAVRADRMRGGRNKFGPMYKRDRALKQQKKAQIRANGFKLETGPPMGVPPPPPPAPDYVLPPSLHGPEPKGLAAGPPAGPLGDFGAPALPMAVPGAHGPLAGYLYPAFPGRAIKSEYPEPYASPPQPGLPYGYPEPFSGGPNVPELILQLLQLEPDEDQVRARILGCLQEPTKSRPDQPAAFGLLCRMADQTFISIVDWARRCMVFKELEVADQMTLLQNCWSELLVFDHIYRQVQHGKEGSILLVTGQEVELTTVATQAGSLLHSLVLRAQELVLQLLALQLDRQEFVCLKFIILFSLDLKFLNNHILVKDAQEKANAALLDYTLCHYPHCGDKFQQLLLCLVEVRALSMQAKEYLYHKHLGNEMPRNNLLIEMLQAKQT

Compound | inhibition [1] | inhibition [2] | inhibition [3] | inhibition [4] | inhibition [5] | inhibition [6] | inhibition [7] | inhibition [8]
Cc1cc(C)cc(NS(=O)(=O)c2ccc3c(c2)c(=O)n(C)c(=O)n3C)c1 | 55.2% (active) | 36.5% (active) | 57.1% (active) | 38% (active) | 36.2% (active) | 54.4% (active) | 41.3% | 56.9% (active)
c1ccc(-c2nn(-c3ccccc3)[n+](-c3ccccc3)n2)cc1 | 20.3% | 14.7% | -0.24% | 15.6% | 23.8% | 43.8% (active) | 46% (active) | 48.5% (active)
O=C1C(Nc2ccc(O)cc2)=C/C(=N/S(=O)(=O)c2cccs2)c2ccccc21 | 85.2% (active) | 72% (active) | 29.5% | 68% (active) | 79.7% (active) | 101% (active) | 87.6% (active) | 95.2% (active)
Cc1ccc2[nH]c3c(c2c1)CCCC3NC(=O)CCl (configuration not stated) | 87.4% (active) | 84.2% (active) | 44.3% | 82.4% (active) | 92% (active) | 106% (active) | 96.3% (active) | 92.3% (active)
CCCCCC[n+]1ccccc1/C=C/c1ccc(N(C)C)cc1 | 89.5% (active) | 88.2% (active) | 64% (active) | 86.2% (active) | 81.5% (active) | 110% (active) | 94.8% (active) | 94.7% (active)
CCn1c(C)cc(C(=O)COC(=O)c2ccccc2[N+](=O)[O-])c1C | 92.9% (active) | 90.4% (active) | 86.8% (active) | 86.1% (active) | 83.5% (active) | 83.8% (active) | 83.6% (active) | 81.4% (active)
COc1ccc(-n2cc(-c3ccc(C)cc3)[n+]3c2SCC3)cc1 | 30.8% | 55.1% (active) | 22.8% | 51% (active) | 40.9% (active) | 83.5% (active) | 75.1% (active) | 74.9% (active)
Cc1cc(-c2nnc(SCC(=O)Nc3ccccc3C(F)(F)F)o2)c(C)n1-c1ccccc1 | 33.3% | 11.2% | -7.25% | -22.9% | 28.2% (active) | -50.2% | 14.8% | -38.7%
CCc1ccccc1Nc1nn2c(=O)c3ccc(C(=O)NCc4ccccn4)cc3nc2s1 | 33.3% | 61.3% (active) | 42% | 59.9% (active) | 57.3% (active) | 67.3% (active) | 76% (active) | 72% (active)
